Test results: PubChem BioAssay AID1159580 (chemical genetic matrix, 2015)
Among all 5,500 compounds or so, about 2,000 (36%) were called active. Inconclusive results (about 18%) are left out. Cut-off read from the data, not from the text of the source: active = normalized growth mostly below about 0.91 (no sharp cut-off); inconclusive = no clear call, values can overlap the other calls; inactive = mostly above about 0.92. Some of the results follow.

Assay: chemical genetic growth profiling, strain panel (AID 1159580);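 note: tested at 20 µM; growth read once vehicle control cultures reached saturation at 30 °C; 1 = growth at the plate median or of vehicle wells; lower values mean less growth of the strain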
Conditions: growth OD

Measured: normalized growth

CC1=C2[C@](C)(C=CC1=O)C[C@H](O)[C@H]1[C@H](C)C(=O)O[C@]21C
inactive: S. cerevisiae deletion strains, locus YAL013W, strain DEP1, stronger effect = lower value 1.01 | S. cerevisiae deletion strains, locus YBR021W, strain FUR4, stronger effect = lower value 1 | S. cerevisiae deletion strains, locus YBR229C, strain ROT2, stronger effect = lower value 1.01 | S. cerevisiae deletion strains, locus YCL029C, strain bik1, stronger effect = lower value 1.03 | S. cerevisiae deletion strains, locus YDL035C, strain GPR1, stronger effect = lower value 1.02 | S. cerevisiae deletion strains, locus YDL074C, strain BRE1, stronger effect = lower value 1.01 | S. cerevisiae deletion strains, locus YDL101C, strain DUN1, stronger effect = lower value 1.02 | S. cerevisiae deletion strains, locus YDL134C, strain PPH21, stronger effect = lower value 1.01 | S. cerevisiae deletion strains, locus YDL185W, strain tfp1, stronger effect = lower value 1.03 | S. cerevisiae deletion strains, locus YDL192W, strain arf1, stronger effect = lower value 1.04 | S. cerevisiae deletion strains, locus YDR101C, strain arx1, stronger effect = lower value 1.01 | S. cerevisiae deletion strains, locus YDR150W, strain NUM1, stronger effect = lower value 1.01 | S. cerevisiae deletion strains, locus YDR162C, strain NBP2, stronger effect = lower value 1.03 | S. cerevisiae deletion strains, locus YDR318W, strain mcm21, stronger effect = lower value 1.03 | S. cerevisiae deletion strains, locus YDR388W, stronger effect = lower value 1.02 | S. cerevisiae deletion strains, locus YDR502C, strain sam2, stronger effect = lower value 1.03 | S. cerevisiae deletion strains, locus YEL061C, strain CIN8, stronger effect = lower value 1.01 | S. cerevisiae deletion strains, locus YER110C, stronger effect = lower value 1.03 | S. cerevisiae deletion strains, locus YER155C, strain BEM2, stronger effect = lower value 1.01 | S. cerevisiae deletion strains, locus YER167W, strain BCK2, stronger effect = lower value 1.02 | S. cerevisiae deletion strains, locus YGL078C, strain dbp3, stronger effect = lower value 1.04 | S. cerevisiae deletion strains, locus YGL086W, strain mad1, stronger effect = lower value 1.02 | S. cerevisiae deletion strains, locus YGL248W, strain PDE1, stronger effect = lower value 1.01 | S. cerevisiae deletion strains, locus YGR078C, strain PAC10, stronger effect = lower value 1.01 | S. cerevisiae deletion strains, locus YGR135W, strain pre9, stronger effect = lower value 1.01 | S. cerevisiae deletion strains, locus YGR229C, strain SMI1, stronger effect = lower value 1.01 | S. cerevisiae deletion strains, locus YGR252W, strain gcn5, stronger effect = lower value 1.07 | S. cerevisiae deletion strains, locus YHR030C, strain SLT2, stronger effect = lower value 1.01 | S. cerevisiae deletion strains, locus YHR079C, strain IRE1 (second series), stronger effect = lower value 1.03 | S. cerevisiae deletion strains, locus YHR094C, strain hxt1, stronger effect = lower value 1.03 | S. cerevisiae deletion strains, locus YHR129C, strain ARP1, stronger effect = lower value 1.01 | S. cerevisiae deletion strains, locus YHR200W, strain rpn10, stronger effect = lower value 1.03 | S. cerevisiae deletion strains, locus YIL066C, strain RNR3, stronger effect = lower value 1.03 | S. cerevisiae deletion strains, locus YIL073C, strain SPO22, stronger effect = lower value 1.1 | S. cerevisiae deletion strains, locus YIL125W, strain kgd1, stronger effect = lower value 1.03 | S. cerevisiae deletion strains, locus YIR030C, strain dcg1, stronger effect = lower value 1.02 | S. cerevisiae deletion strains, locus YJL095W, strain BCK1, stronger effect = lower value 1.01 | S. cerevisiae deletion strains, locus YJL134W, strain LCB3, stronger effect = lower value 1 | S. cerevisiae deletion strains, locus YJL168C, strain set2, stronger effect = lower value 1.03 | S. cerevisiae deletion strains, locus YJL187C, strain SWE1 (second series), stronger effect = lower value 1.01 | S. cerevisiae deletion strains, locus YJR043C, strain POL32, stronger effect = lower value 1.02 | S. cerevisiae deletion strains, locus YJR075W, strain HOC1, stronger effect = lower value 1.02 | S. cerevisiae deletion strains, locus YKL009W, strain mrt4, stronger effect = lower value 1.04 | S. cerevisiae deletion strains, locus YKL068W, stronger effect = lower value 1.04 | S. cerevisiae deletion strains, locus YKL085W, strain MDH1 (second series), stronger effect = lower value 1.02 | S. cerevisiae deletion strains, locus YKL085W, strain MDH1, stronger effect = lower value 1.02 | S. cerevisiae deletion strains, locus YKL190W, strain CNB1, stronger effect = lower value 1.01 | S. cerevisiae deletion strains, locus YKR001C, strain vps1, stronger effect = lower value 1.03 | S. cerevisiae deletion strains, locus YLR039C, strain RIC1, stronger effect = lower value 1.07 | S. cerevisiae deletion strains, locus YLR058C, strain SHM2, stronger effect = lower value 1.02 | S. cerevisiae deletion strains, locus YLR102C, strain apc9, stronger effect = lower value 1.02 | S. cerevisiae deletion strains, locus YLR262C, strain YPT6, stronger effect = lower value 1.05 | S. cerevisiae deletion strains, locus YLR268W, strain sec22, stronger effect = lower value 1.02 | S. cerevisiae deletion strains, locus YLR330W, strain CHS5, stronger effect = lower value 1.01 | S. cerevisiae deletion strains, locus YLR342W, strain FKS1 (second series), stronger effect = lower value 1.02 | S. cerevisiae deletion strains, locus YLR371W, strain rom2, stronger effect = lower value 1.03 | S. cerevisiae deletion strains, locus YLR418C, strain cdc73, stronger effect = lower value 1.04 | S. cerevisiae deletion strains, locus YML016C, strain PPZ1, stronger effect = lower value 1.01 | S. cerevisiae deletion strains, locus YML032C, strain rad52, stronger effect = lower value 1.05 | S. cerevisiae deletion strains, locus YML124C, strain tub3, stronger effect = lower value 1.03 | S. cerevisiae deletion strains, locus YMR078C, strain ctf18, stronger effect = lower value 1.04 | S. cerevisiae deletion strains, locus YMR223W, strain ubp8, stronger effect = lower value 1.04 | S. cerevisiae deletion strains, locus YMR263W, strain SAP30, stronger effect = lower value 1 | S. cerevisiae deletion strains, locus YMR307W, strain GAS1, stronger effect = lower value 1.08 | S. cerevisiae deletion strains, locus YNL067W, strain RPL9B, stronger effect = lower value 1.01 | S. cerevisiae deletion strains, locus YNL128W, strain TEP1, stronger effect = lower value 1.02 | S. cerevisiae deletion strains, locus YNL153C, strain GIM3, stronger effect = lower value 0.999 | S. cerevisiae deletion strains, locus YNL233W, strain BNI4, stronger effect = lower value 1.01 | S. cerevisiae deletion strains, locus YNL250W, strain rad50, stronger effect = lower value 1.06 | S. cerevisiae deletion strains, locus YNL271C, strain bni1, stronger effect = lower value 1.03 | S. cerevisiae deletion strains, locus YNL298W, strain CLA4, stronger effect = lower value 1.03 | S. cerevisiae deletion strains, locus YNL307C, strain MCK1, stronger effect = lower value 1.04 | S. cerevisiae deletion strains, locus YNL322C, strain KRE1, stronger effect = lower value 1.02 | S. cerevisiae deletion strains, locus YNR052C, strain pop2, stronger effect = lower value 1.04 | S. cerevisiae deletion strains, locus YOL006C, strain TOP1, stronger effect = lower value 1.03 | S. cerevisiae deletion strains, locus YOL012C, strain htz1 0.937 | S. cerevisiae deletion strains, locus YOL147C, strain pex11, stronger effect = lower value 1.03 | S. cerevisiae deletion strains, locus YOR061W, strain CKA2, stronger effect = lower value 1.01 | S. cerevisiae deletion strains, locus YOR069W, strain VPS5, stronger effect = lower value 1 | S. cerevisiae deletion strains, locus YOR136W, strain idh2, stronger effect = lower value 1.03 | S. cerevisiae deletion strains, locus YOR144C, strain elg1, stronger effect = lower value 1.02 | S. cerevisiae deletion strains, locus YOR184W, strain ser1, stronger effect = lower value 1.04 | S. cerevisiae deletion strains, locus YOR316C, strain cot1, stronger effect = lower value 1.02 | S. cerevisiae deletion strains, locus YPL055C, strain LGE1, stronger effect = lower value 1.03 | S. cerevisiae deletion strains, locus YPL241C, strain CIN2, stronger effect = lower value 1.01 | S. cerevisiae deletion strains, locus YPR119W, strain clb2, stronger effect = lower value 1.03 | S. cerevisiae deletion strains, locus YPR141C, strain kar3, stronger effect = lower value 1.04 | S. cerevisiae deletion strains, locus YPR163C, strain tif3, stronger effect = lower value 1.02 | S. cerevisiae deletion strains, locus YPR167C, strain met16, stronger effect = lower value 1.02 | S. cerevisiae deletion strains, strain wtn01, stronger effect = lower value 1 | S. cerevisiae strains, strain wild type, stronger effect = lower value 1.02
